KB-V1 MDR tox: qHTS assay for MDR1-selective chemotherapeutics: Primary screen using the drug-selected MDR subline cells KB-V1; KB-V1 MDR cells viability, CellTiter-Glo, 72 h; Potency, µM (top dose mostly 46.1 µM), actives largely listed as cytotoxic; 400,000 tested, 3.4% active; AID 1347076, 2019; also: nearly all actives have a fitted effect of over 60% in size
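KB-V1, DMEM (no phenol red) + 10% FBS; cpd pin-transferred, titration series; 72 h, 37 degrees C; CellTiter-Glo, luminescence. Data normalized, curve-fit.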
KB-3-1 tox: qHTS assay for MDR1-selective chemotherapeutics: Primary screen using the parental adenocarcinoma cell KB-3-1; KB-3-1 viability, CellTiter-Glo ATP luminescence, 72 h; Potency, µM (titrated, usually from 46.1 µM), usual class: cytotoxic; 400,000 tested, 1.4% active; AID 1347075, 2019; also: nearly all actives have a fitted effect of over 60% in size
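KB-3-1 cells, DMEM (no phenol red) + 10% FBS; compound by pin transfer, 72 h, 37 °C. Readout: CellTiter-Glo luminescence after 10 min. Data normalized, curve-fitted.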
HT1080 IDH1KD tx: qHTS for induction of synthetic lethality in tumor cells producing 2HG: qHTS for the HT-1080-IDH1KD cell line. 360,000 tested, 2% active. HT-1080 IDH1 knockdown viability, ATP luminescence, 48 h. AID 686971, 2013. Potency, µM (series often up to 46.1 µM), for the others: at the highest dose activity, negative = toxicity, hits mostly cytotoxic;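 also: 0% = DMSO wells and -100% = cell-free medium wells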
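Assay cells: HT-1080 with IDH1 knockdown, 750 per well, RPMI/5% FBS. Exposure: 48 h at 37 °C following 2 h pre-incubation. Read: CellTiter-Glo luminescence; fitted concentration-response, curve class assigned.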
HT1080NT lethal: qHTS for induction of synthetic lethality in tumor cells producing 2HG: qHTS for the HT-1080-NT fibrosarcoma cell line; 360,000 tested, 1.6% active; Potency, µM (highest dose often 46.1 µM), without a hit: at the top dose activity, negative = less viability, usual class: cytotoxic; AID 686970, 2013; HT-1080-NT fibrosarcoma viability, CellTiter-Glo ATP luminescence, 48 h;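 also: NT is the 2HG producing partner of a matched IDH1 knockdown line; 0% = DMSO-treated cells and -100% = media-only wells without cells; nearly all actives have a fitted effect of over 55% in size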
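Fibrosarcoma NT cells, 750 per well in 5% FBS RPMI, were exposed to compound for 48 hours. Viability: CellTiter-Glo luminescence.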
DT40 TDP1 no CPT: qHTS for Inhibitors of human tyrosyl-DNA phosphodiesterase 1 (TDP1): qHTS in cells in absence of CPT; DT40 Tdp1-/- hTDP1 cells, no CPT, ATP luminescence, 48 h; Potency, µM (highest dose often 46.2 µM), without a hit: at the top dose activity change, negative = growth inhibition, hits mostly inhibitors; 420,000 tested, 15% active; AID 686978, 2013; also: nearly all actives have a fitted effect of over 55% in size
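Camptothecin absent (DMSO only). Human TDP1-complemented DT40 knockout cells, 400 cells/well, 37 °C for minimum 48 hr; ATP measured via CellTiter-Glo, 30 min dark incubation, luminescence.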
DT40 TDP1 CPT: qHTS for Inhibitors of human tyrosyl-DNA phosphodiesterase 1 (TDP1): qHTS in cells in presence of CPT; chicken DT40 Tdp1-/-;hTDP1 cells + 20 nM CPT, ATP luminescence, 48 h; Potency, µM (highest dose often 46.2 µM), without a hit: at the top dose activity change, negative = growth inhibition, usual class: inhibitors; 420,000 tested, 12% active; also: nearly all actives have a fitted effect of over 55% in size
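Chicken DT40 Tdp1-/- cells complemented with human TDP1, 400 cells/well, exposed to compounds plus 20 nM camptothecin for at least 48 h at 37 C; viability read as ATP content by CellTiter-Glo luminescence.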
The depositor's hits bear a star; i = inactive; u = inconclusive; x = no result given. An excerpt weighted towards active compounds, which were near 19% of everything screened. Calls follow the shape of the dose curve; as a rule, active = well fitted curve in the direction sought with a large enough effect; inconclusive = small, poorly fitted or top-dose-only effect, or another doubt; inactive = no such curve, though single readings can be large; an effect the other way counts as inactive or inconclusive. Unless noted, % is scaled to controls: 0 for no effect and ±100 for the full control effect; potency is read from the fitted curve at half-maximal effect.

SMILES | KB-V1 MDR tox | KB-3-1 tox | HT1080 IDH1KD tx | HT1080NT lethal | DT40 TDP1 no CPT | DT40 TDP1 CPT
COC(=O)/C(=C1\OC(=O)C(c2ccccc2)C1=O)c1ccccc1 (centres undefined) | x | x | x | x | -1% | 0%
CCOC(=O)c1ccc(N2C=C(C(=O)OC)C(c3cccc(O)c3)C(C(=O)OC)=C2)cc1 | i | i | -15% | -21% | -30% | -16%
CCS(=O)(=O)c1ccc(O)c(NC(=O)c2cc(-c3ccccn3)nc3ccccc23)c1 | i | i | -1% | -3% | u | u
Cc1cccc(CCNC(=O)C2CCN(c3nc4ccccc4nc3C(F)(F)F)CC2)c1 | i | i | x | x | u | u
CC(C)CN(C(=O)COC(=O)c1cc2ccccc2cc1O)c1c(N)n(Cc2ccccc2)c(=O)[nH]c1=O | i | i | -15% | u | u | u
Cc1nn(-c2nc(-c3ccc(F)cc3)cc(C(F)(F)F)n2)c(C)c1Br | i | i | x | x | 18µM* | u
Cc1nn(CCC(=O)NCc2cccc(Br)c2)c(=O)c2nn(-c3ccccc3)c(C)c12 | i | i | x | x | u | u
O=C1c2ccccc2C(c2nnnn2-c2ccc3c(c2)OCCO3)N1CCCn1ccnc1 (centres undefined) | i | i | 16% | 0% | -13% | -1%
CCc1nc2ccc(C(=O)NCCOc3ccc(OC)cc3)cn2c1N(CC)Cc1cccc(Br)c1 | u | u | u | u | 21µM* | 18µM*
Cc1cccc(N/N=C/c2ccc(C)s2)c1 | i | i | -8% | -3% | u | 29µM*
O=S1(=O)CC(N2CCCCC2)CN1Cc1cn(Cc2cccc(C(F)(F)F)c2)nn1 (centres undefined) | i | i | 6% | 15% | -8% | -2%
O=C(Nc1ccn(Cc2ccccc2F)n1)c1ccc(COc2ccc(Br)cc2)cc1 | u | u | u | u | u | 11µM*
S=C(NCC1CCCO1)N1CCN(c2cccc(Cl)c2)CC1 (centres undefined) | i | i | 0% | -4% | u | u
CCn1cc2nc(SCc3cccc(C)c3)n(CCc3ccccc3)c(=O)c2n1 | i | i | x | x | u | 23µM*
CCN(CC)c1ccc(NC2CC(=O)N(CCc3ccc(OC)cc3)C2=O)cc1 (centres undefined) | i | i | -6% | -6% | 15µM* | 13µM*
CCc1nnc(SCC(=O)Nc2ccc(F)cc2F)c2cc3sc(C)cc3n12 | u | i | x | x | -14% | -2%
CCOc1ccc(NC(=O)CN(C)C(=O)c2csc3c2CCCC3)cc1OCC | 15µM* | i | -1% | -2% | u | u
CCN1C[C@@H]2[C@@H]3C(=O)N(Cc4ccccc4)C(=O)[C@@H]3[C@](Cc3ccccc3)(C1=O)N2C(=O)c1ccc(Cl)c(Cl)c1 | 18µM* | u | 2% | -3% | u | u
NC(=O)COC(=O)c1cccnc1Nc1ccccc1F | i | i | 0% | 2% | -8% | 10%
Cc1nc(NC(=O)c2c(-c3ccccc3)c(-c3ccccc3)nn(C)c2=O)sc1C | x | x | x | x | 0.58µM* | 0.46µM*
COc1cc(OC)c(C2Nc3cccc4cccc(c34)N2)c(OC)c1 | i | i | -11% | -18% | 15µM* | 21µM*
CCOC(=O)C1CCCN(C(=O)Cn2ncc3c4ccccc4n(C)c3c2=O)C1 (centres undefined) | i | i | x | x | u | -2%
O=C(COc1coc(CN2CCN(Cc3ccccc3)CC2)cc1=O)Nc1ccccc1 | i | i | -1% | 0% | -18% | -10%
CCCSc1ncc(Cl)c(C(=O)N(Cc2cccc(Cl)c2)C2CCS(=O)(=O)C2)n1 (centres undefined) | x | x | x | x | 16µM* | 23µM*
C[C@H](CO)N1C[C@H](C)[C@@H](CN(C)Cc2ccncc2)Oc2c(NS(=O)(=O)c3ccccc3)cccc2C1=O | i | i | 0% | 8% | -24% | -1%
CCC(=O)N1CCC1(C)C(=O)Nc1cccc(OC)c1 (centres undefined) | i | i | 3% | 17% | -5% | -8%
COc1ccc(-c2cc(C(=O)N(C)Cc3cccc(OC)c3OC)c3ccccc3n2)cc1OC | i | i | -26% | -22% | 15µM* | 21µM*
CCOC(=O)c1nn(-c2ccc(F)cc2)c(=O)cc1OCC(=O)N1CCN(c2ccccc2)CC1 | u | i | -14% | -6% | u | u
Cc1cc(C)nc(N/N=C/c2cccc3ccccc23)n1 | 18µM* | i | 4% | 14% | u | u
O=[N+]([O-])c1ccc(C=NN2CCOCC2)s1 | i | i | 2% | -4% | u | 21µM*

Bioassay records deposited in PubChem by National Center for Advancing Translational Sciences (NCATS).
